# PubChem BioAssay AID743192 (National Center for Advancing Translational Sciences (NCATS), 2013)
# A number with no mark means an inactive call. The call rests on the fitted dose curve; in most records, active means well fitted curve in the direction sought with a large enough effect; inactive means no such curve, though single readings can be large or run the other way.
# Target: L-lactate dehydrogenase B chain (Homo sapiens) (UniProt P07195)
# Test: Extended Characterization of HPGD Inhibitors: Counterscreen Against LDHB
# Settings: LDHB enzyme, diaphorase/resazurin coupled fluorescence; series mostly up to 114 µM; activity, negative = inhibition: at the top concentration
# Source text: The central role of HPGD is to inactivate prostaglandins such as prostaglandin E2 (PGE2) or prostaglandin D2 (PGD2). These prostaglandins are involved in a number of processes, including inflammation, differentiation, and cellular signaling, which makes HPGD an important target for pharmacological intervention. A number of prostaglandins of particular biological interest have been identified as substrates of HPGD. […] Over-production of PGE2 has been reported to promote tumor-associated neovascularization, cell proliferation, and tumor growth. […] In order to further characterize the compounds, we ran them against an LDHB counterscreen. LDHA converts pyruvate to lactate while regenerating NAD+ from NADH. LDHA enzymatic activity is then coupled to the activity of diaphorase, which reversibly catalyzes the reaction of NAD+ to NADH while simultaneously reducing resazurin to the fluorescent resorufin. This change in fluorescence signal (excitation 544 nm; emission, 590 nm) was monitored using the ViewLux CCD imager (Perkin Elmer). Data were normalized against no enzyme control wells and no compound control wells. NIH Chemical Genomics Center [NCGC] NIH Molecular Libraries Probe Centers Network [MLPCN] MLPCN Grant: MH084681 Assay Submitter (PI): Structural Genomics Consortium
# 3 uL of LDHB enzyme in assay buffer are added to plate before 23 nL of compound/control are pinned into the solution. After a 15 min incubation, 1 uL of NADH (60 uM final) and sodium pyruvate (160 uM final) are added, incubated at 8 min at RT before another 1 uL of Diaphorase / Resazurin is added. The plate is read on the ViewLux after a 10 min RT incubation
# Chain of L-lactate dehydrogenase B chain (Homo sapiens) (P07195 whole entry, looked up): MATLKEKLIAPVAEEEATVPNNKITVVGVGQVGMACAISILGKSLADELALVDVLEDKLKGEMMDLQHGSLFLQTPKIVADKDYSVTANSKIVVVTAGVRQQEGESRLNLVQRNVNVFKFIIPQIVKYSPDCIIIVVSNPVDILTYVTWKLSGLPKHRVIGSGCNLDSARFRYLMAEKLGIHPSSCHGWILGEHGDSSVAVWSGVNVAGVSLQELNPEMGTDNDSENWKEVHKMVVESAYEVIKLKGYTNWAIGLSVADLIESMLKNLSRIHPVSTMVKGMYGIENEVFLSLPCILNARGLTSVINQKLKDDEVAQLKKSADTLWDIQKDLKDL
row,SMILES,"activity, negative = inhibition [%]"
1,Cc1cccc(-n2cnc3cc(C(=O)N4CCCC(C(F)(F)F)C4)ccc32)c1 (stereo not given),3.07
2,Cc1ccc(-n2c(C)cc(-c3nnc4n3CCCCC4)c2C)cc1,7.15
3,Cc1cc(-c2nnc3n2CCCCC3)c(C)n1-c1cccc(C#N)c1,0.167
4,Cc1cc(-c2nnc3n2CCCCC3)c(C)n1-c1cccc(C(F)(F)F)c1,4.68
5,O=C(c1ccc2c(c1)ncn2-c1cccc(C(F)(F)F)c1)N1CCCCC1,5.8
6,Cc1cccc(-n2cnc3cc(C(=O)N4CCCC(C)(C)C4)ccc32)c1,-0.0782
7,O=C(c1ccc2c(c1)ncn2-c1cccc(Cl)c1)N1CCCCC1,11.5
8,Cc1cc(-c2nnc3n2CCCCC3)c(C)n1-c1cccc(Cl)c1,1.42
9,COc1ccc(-n2cnc3cc(C(=O)N4CCCCC4)ccc32)cc1,5.92
10,Cc1cc(-c2nnc3n2CCCCC3)c(C)n1-c1ccc(Cl)c(Cl)c1,11
